Data taken from PubChem BioAssay AID651956 (Broad Institute, 2012).
Potency and affinity values are given separately. Records with an inconclusive call do not appear.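 How the source made its calls: active means in every test run, a fitted half-maximal concentration for signal decrease at or below twice the highest tested concentration; inconclusive means runs disagree, flat 30 to 70% decrease, or poor fit; inactive means the rest.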

experiment: miR-122 activators in hepatoma reporter cells, dose response, cell-based, Huh7 psiCHECK-miR122, Renilla luciferase, cherry-picked (AID 651956); details: 48 h; series mostly up to 35 µM; activity change, negative = signal decrease: at the top concentration;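 further: Renilla luciferase from a miR-122 sensor reporter so lower signal means miR-122 activation; 0% = median neutral control wells and -100% = median positive control wells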

Activity change, negative = signal decrease, inactive:
CCCN(C[C@@H]1N[C@@H](CO)[C@H]1c1ccc(-c2cccnc2)cc1)C(C)=O -34.4%
Cn1c(NC(=O)c2ccco2)c(-c2ccccc2Cl)c(=O)c2ccccc21 2.86%
CN(C[C@H]1N[C@@H](CO)[C@@H]1c1ccc(C2=CCCC2)cc1)C(=O)c1ccccn1 209%
CCC(=O)Nc1ccc2c(c1)C(=O)N(C)[C@@H]1CC[C@H](CC(=O)Nc3cccc(OC)c3)O[C@@H]1CO2 -15.5%
C[C@H]1CN([C@@H](C)CO)S(=O)(=O)c2ccc(C#Cc3ccccc3F)cc2O[C@@H]1CN(C)C(=O)c1ccc2c(c1)OCO2 -132%
CNC(=O)C[C@H]1CC[C@@H]2[C@H](COc3ccc(NC(=O)c4ccccc4OC)cc3C(=O)N2C)O1 106%
CC(=O)N1[C@H](CN(C(=O)c2ccc(F)cc2)C(C)C)[C@H](c2ccccc2)[C@@H]1CO 111%
COCC(=O)N(C[C@H]1N[C@@H](CO)[C@@H]1c1ccc(C2=CCCC2)cc1)C(C)C -21.5%
COc1cccc(C(=O)Nc2ccc3c(c2)C(=O)N(C)[C@H]2CC[C@H](CC(=O)NCc4ccc(F)cc4)O[C@H]2CO3)c1 100%
CCCC(=O)Nc1ccc2c(c1)C(=O)N(C)[C@@H]1CC[C@@H](CC(=O)NCC(F)(F)F)O[C@H]1CO2 38.3%
CN1C(=O)c2cc(NC(=O)c3cccs3)ccc2OC[C@H]2O[C@@H](CC(=O)N3CCCCC3)CC[C@H]21 -31.5%
CN1C(=O)c2cc(NC(=O)c3cccc(F)c3)ccc2OC[C@@H]2O[C@@H](CC(=O)O)CC[C@H]21 28.9% [at 30 µM]
C/C=C/c1ccc([C@H]2[C@@H](CO)N[C@@H]2CN(CC(C)C)C(=O)c2ccccn2)cc1 179%
CC(=O)N1[C@@H](CO)[C@@H](c2ccccc2)[C@@H]1CNC(=O)CN1CCOCC1 -4.92%
CN(C)CCCNC(=O)C[C@@H]1CC[C@H]2[C@@H](COc3ccc(NC(=O)c4cccc(F)c4)cc3C(=O)N2C)O1 -29.2%
COc1cccc(COc2cc3ccccc3nc2C)c1 -4.9%
N#CCc1c(C#N)c(N)nc(N2CCN(S(=O)(=O)c3ccccc3)CC2)c1C#N 88.6%
CCC(=O)N1[C@H](CO)[C@H](c2ccccc2)[C@@H]1CN(CC)C(=O)c1ccccc1 -26.6%
CCCNC(=O)C[C@@H]1CC[C@@H]2[C@@H](COc3ccc(NS(=O)(=O)c4ccccc4C)cc3C(=O)N2C)O1 35.3%
CC(C)C(=O)Nc1ccc2c(c1)C(=O)N(C)[C@@H]1CC[C@H](CC(=O)N[C@H](C)c3ccccc3)O[C@@H]1CO2 72.5%
CCNC(=O)C[C@@H]1CC[C@H]2[C@@H](COc3ccc(NC(=O)c4ccc(C(F)(F)F)cc4)cc3C(=O)N2C)O1 -32.2%
C/C=C/c1ccc([C@@H]2[C@@H](CN(C)C(=O)CC)N(C(=O)NC(C)C)[C@H]2CO)cc1 -35.2%
CO[C@H]1CN(C)C(=O)c2cc(NC(=O)c3ccccc3F)ccc2OC[C@@H](C)N(C)C[C@@H]1C -13.2%
CC(=O)c1ccc(Nc2nc3ccc(C)cc3n3cnnc23)cc1 -24.4%
COc1cccc(CNC(=O)C[C@H]2CC[C@@H]3[C@@H](COc4ccc(NC(C)=O)cc4C(=O)N3C)O2)c1 6.67%
COC(=O)C[C@H]1CC[C@@H]2[C@@H](COc3ccc(NC(=O)c4ccc(F)c(F)c4)cc3C(=O)N2C)O1 -37.6%
COCC(=O)N1[C@H](CO)[C@@H](c2ccccc2)[C@H]1CN(C)C(=O)c1ccncc1 -29.2%
CCC(=O)N1[C@H](CN(C)C(C)=O)[C@H](c2ccc(-c3cccnc3)cc2)[C@@H]1CO -27.9%
CCCNC(=O)C[C@H]1CC[C@@H]2[C@H](COc3ccc(NC(=O)c4cc(F)cc(F)c4)cc3C(=O)N2C)O1 -28.6%
CN[C@H]1C[C@H]2c3[nH]c4ccc(-c5ccc(OC)cc5)cc4c3CCN2C(=O)[C@H]1[C@H](C)O -96.4%
COC(=O)C[C@H]1CC[C@@H]2[C@@H](COc3ccc(NC(=O)c4cscn4)cc3C(=O)N2C)O1 -2.42%
CN1CCN(c2ccc(Cl)cc2NC(=O)c2ccc(S(=O)(=O)N3CCCCCC3)cc2)CC1 -22.6%
CCNC(=O)C[C@H]1CC[C@@H]2[C@@H](COc3ccc(NC(=O)c4cccc(C(F)(F)F)c4)cc3C(=O)N2C)O1 32.7%
CN1C(=O)c2cc(NC(=O)c3cccs3)ccc2OC[C@@H]2O[C@@H](CC(=O)N3CCOCC3)CC[C@H]21 0.812%
CC(=O)Nc1ccc2c(c1)C(=O)N(C)[C@H]1CC[C@@H](CC(=O)NCc3ccc4c(c3)OCO4)O[C@@H]1CO2 -26.6% [at 30 µM]
CCN(CC)S(=O)(=O)c1ccc(NC(=O)Nc2cccc(C(F)(F)F)c2)cc1 146%
CCCNC(=O)Nc1ccc2c(c1)C(=O)N(C)[C@@H]1CC[C@@H](CC(=O)NCC3CCCCC3)O[C@@H]1CO2 128%
CN(Cc1ccccc1)C(=O)COC(=O)c1ccccc1Nc1ccccc1 52.7%
